Rows were chosen to be rich in hits. Some 9.2% of all compounds tested hit in one or more screens of this group.
FLuc counter: inhibits or activates purified firefly luciferase, miR-21 counter-screen; AID 588342; hit rate 6.9% among 360,000; Potency, µM (titrated, usually from 57.5 µM), without a hit: top-dose activity change, negative = inhibition, actives largely listed as inhibitors; purified FLuc, Km substrates, luminescence inhibition;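 note: plate controls were vehicle for no effect and reference inhibitor for full effect; nearly all actives have a fitted effect of over 55% in size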
Target sequence (P08659 whole entry, looked up): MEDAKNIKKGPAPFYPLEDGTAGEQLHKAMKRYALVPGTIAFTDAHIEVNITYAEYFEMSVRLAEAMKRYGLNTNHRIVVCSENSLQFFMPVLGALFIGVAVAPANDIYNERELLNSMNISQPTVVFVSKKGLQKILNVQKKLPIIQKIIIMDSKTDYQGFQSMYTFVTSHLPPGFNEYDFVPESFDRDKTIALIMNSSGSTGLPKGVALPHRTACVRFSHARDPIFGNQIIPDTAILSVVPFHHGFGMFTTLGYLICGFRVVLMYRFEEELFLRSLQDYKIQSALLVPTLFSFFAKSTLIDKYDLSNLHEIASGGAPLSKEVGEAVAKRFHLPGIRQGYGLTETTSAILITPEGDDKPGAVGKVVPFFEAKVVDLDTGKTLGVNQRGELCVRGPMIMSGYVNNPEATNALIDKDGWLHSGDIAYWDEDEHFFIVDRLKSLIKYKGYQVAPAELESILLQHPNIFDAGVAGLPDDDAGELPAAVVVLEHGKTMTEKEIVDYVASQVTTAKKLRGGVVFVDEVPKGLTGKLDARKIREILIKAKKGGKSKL
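Purified P. pyralis luciferase, 10 nM final, with Km-level 10 uM D-luciferin and 10 uM ATP in 50 mM Tris acetate pH 7.5, 10 mM Mg acetate, 0.01% Tween-20, 0.05% BSA; 6-point qHTS titration about 60 µM downward; luminescence read.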
ELG1 DNA repair: ELG1-dependent DNA repair inhibition; HEK293T ELG1-luciferase reporter, luminescence, 16 h; DNA damage induced by 5-fluorouridine; Potency, µM (top dose mostly 46.1 µM), without a hit: at the highest dose activity change, negative = inhibition, hits mostly inhibitors; hit rate 2.3% among 330,000; AID 504467; note: % is set by controls: 0 for no effect and ±100 for the full control effect; nearly all actives have a fitted effect of over 55% in size
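Reporter activity after DNA damage by 5-fluorouridine is monitored. Compound-treated cells incubate 16 hr at 37 °C, then ONE-Glo is added for 30 min before luminescence reading.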
Rab9 prom act: Rab9 promoter activation. AID 485297. hit rate 2.8% among 320,000. Potency, µM (top dose mostly 9.22 µM), for inactives: at the highest dose activation, negative = inhibition, actives largely listed as activators. Huh7 Rab9 promoter-luciferase reporter, luminescence, 24 h; note: % of control where 0% means no effect; nearly all actives have a fitted effect of over 60% in size
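Steps: seed 1500 Huh7 Rab9-luc cells per well, rest 2 h at 37 °C; add compound in DMSO; incubate 24 h; add luciferase reagent, 10 min ambient; read luminescence.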
NPC1 promoter act: NPC1 promoter activation; Huh7 NPC1 promoter luciferase reporter, 24 h; AID 485313; hit rate 2.4% among 320,000; Potency, µM (top dose mostly 9.22 µM), without a hit: top-dose activation, actives largely listed as activators; note: % of control where 0% means no effect; nearly all actives have a fitted effect of over 60% in size
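Luciferase expression driven by the NPC1 promoter was measured in stably transfected Huh7 cells after a 24 h compound incubation, using a luciferase reagent and a luminescence read.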
SMN2 splice up: enhancers of SMN2 splice variant expression; AID 1458; Potency, µM (titrated, usually from 46.1 µM), without a hit: at the highest dose activity change, positive = activation, hits mostly activators; HEK293 SMN2-luciferase splicing reporter, luminescence, 30-36 h; hit rate 2.8% among 210,000; note: % of control where 0% means no effect; nearly all actives have a fitted effect of over 55% in size
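HEK293 cells carry an SMN2 minigene-luciferase reporter in which exon 7 inclusion puts luciferase in frame. Cells were seeded at 2000 cells/well, attached for 10-12 hours, then exposed to compounds for 30-36 hours at 37C before ONE-Glo luminescence.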
ELG1 genotoxic: inducers of genotoxicity in HEK293T ELG1-luciferase cells | HEK293T ELG1-luciferase reporter, luminescence, 16 h | Potency, µM (top dose mostly 46 µM), for inactives: top-dose activity change, positive = activation, actives largely listed as activators | hit rate 1.3% among 330,000; note: % of control where 0% means no effect; nearly all actives have a fitted effect of over 60% in size
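ELG1-luciferase HEK293T cells, 2,000/well; compound pinned in; 16 hr, 37 °C, 5% CO2; ONE-Glo, 30 min RT; luminescence on CCD imager.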
Numbers without * were called inactive; ? = inconclusive; . = no result given; [ ] = remark or other dose. Calls come from the whole dose curve; as a rule, active = well fitted curve in the direction sought with a large enough effect; inconclusive = small, poorly fitted or top-dose-only effect, or another doubt; inactive = no such curve, though single readings can be large; an effect the other way counts as inactive or inconclusive. Potency is the fitted concentration of half-maximal effect.

SMILES	FLuc counter	ELG1 DNA repair	Rab9 prom act	NPC1 promoter act	SMN2 splice up	ELG1 genotoxic
CCN(CC)c1ccc2cc(C(=O)Nc3ccccn3)c(=O)oc2c1	0.54µM*	?	0.11µM*	0.32µM*	2.8µM*	?
O=c1cc[nH]c2ccc(OC(F)(F)F)cc12	1%	-7%	1%	1%	.	-1%
O=C(CSc1ccc(-c2ccco2)nn1)NCc1ccc(F)cc1	-14%	0%	9%	-1%	5%	1%
O=C(Nc1cccc(-c2nc3ncccc3o2)c1)c1ccc(-c2cccc(Cl)c2Cl)o1	-11%	.	.	.	-17%	.
COc1ccc(C(=O)N/C(=C\c2cn(C)c3ccccc23)C(=O)NCCCN2CCOCC2)cc1OC	0%	-27%	-8%	0%	.	1%
COc1ccc(CCNc2cc(C)nc3c(-c4ccccc4OC)cnn23)cc1OC	4%	?	4%	-5%	.	-7%
O=C(Oc1ccc(-c2ccccc2)cc1)C1C2CCCCC21 (stereo not given)	4.8µM*	-1%	-5%	-4%	5%	17%
COc1ccc(-n2c(SCC(=O)Nc3nc(C)cs3)nnc2-c2ccoc2C)cc1	-22%	23µM*	-2%	3%	-11%	-4%
N#CC(C#N)=C1C=CC=CN1/C(=C\c1ccccc1)C(=O)c1cccs1	19µM*	-14%	1%	-3%	8%	-3%
Nc1nc2ccccc2n1C(=O)c1ccco1	11µM*	?	2.5µM*	?	13µM*	?
CSc1ccc(/C=N/n2c(C3CCCCC3)n[nH]c2=S)cc1	1%	?	-4%	-2%	.	3%
CCC(Cn1nnc2ccccc2c1=O)NC(=O)Nc1ccccc1OC (stereo not given)	-2%	.	.	.	17%	.
Cc1ccc2oc3c(c(=O)c2c1)C(c1cccc(Cl)c1)N(CCCN1CCOCC1)C3=O (stereo not given)	4%	10µM*	-5%	0%	-28%	19%
CCOc1cc2sc(N3CCC(C(=O)Nc4cc(C)cc(C)c4)CC3)nc2cc1Br	-1%	.	.	.	.	.
CCOc1cc(/C=N/NC(=O)Nc2ccccc2)ccc1O	9.5µM*	?	?	14%	.	?
O=C(OCC(=O)N1CCCC1)c1c(Cl)ccc(Cl)c1Cl	-11%	12%	6%	9%	.	2%
CCOc1ccc2nc(CN3CCN(Cc4ccsc4)C(CCO)C3)ccc2c1 (stereo not given)	-6%	4%	0%	0%	-10%	1%
Cc1ccc(CN(Cc2cccn2-c2nnc(N3CCCC3=O)s2)C(=O)Nc2ccc(F)cc2)cc1	-17%	.	.	.	4%	.
COc1ccc(C2CC(c3ccc4ccccc4c3OC(C)=O)=NN2C(C)=O)cc1 (stereo not given)	-1%	?	4µM*	4µM*	.	?
CCOC(=O)c1c(-c2ccccc2)nc2ccc(C)cn12	9.5µM*	?	2.2µM*	3.5µM*	5%	?
CCC(SC1=NCCS1)C(=O)Nc1nnc(-c2ccccc2OC)s1 (stereo not given)	7%	18µM*	-7%	-5%	-28%	-15%
Cc1cc(NS(=O)(=O)c2ccc(NC(=O)/C=C/c3ccccc3Cl)cc2)no1	8.5µM*	5%	2%	-5%	.	10%
CCOC(=O)N1CCN(C(=O)CN(c2ccccc2F)S(=O)(=O)c2ccc(C)cc2)CC1	2%	.	.	.	-12%	.
Cc1cc2c(cc1S(=O)(=O)Nc1cccc(C(F)(F)F)c1)OCCN2C	2%	.	.	.	.	.
Cc1ccc(CSc2nnc(-c3ccncc3)n2C)cc1	0%	-10%	7%	-1%	-37%	?
SMILES	FLuc counter	ELG1 DNA repair	Rab9 prom act	NPC1 promoter act	SMN2 splice up	ELG1 genotoxic
CSCCC(=O)N1CCN(CC(=O)N2CCCC2)CC1	2%	?	0%	-5%	.	1%
COc1ccc(OC)c(NC(=O)c2ccc3nc(-c4ccccc4)c(-c4ccccc4)nc3c2)c1	4%	23µM*	4%	0%	1%	-4%
CC(=O)N1CCC2(CC1)CN(c1ccccc1)C2	.	.	.	.	-26%	.
CCOc1cccc(/C=N/N2C(C)CCCC2C)c1O (stereo not given)	17µM*	22%	4%	-1%	.	7%
Cc1cnc(C(=O)Nc2nnc(C(C)C)s2)cn1	?	?	2.8µM*	2.5µM*	13µM*	9.2µM*
Cc1cc(C(=O)COC(=O)C2CCN(C(=O)c3ccc(Cl)cc3)CC2)c(C)n1CC1CCCO1 (stereo not given)	15µM*	10%	8%	-4%	3%	10%
Cc1noc(C)c1S(=O)(=O)N1CCc2nc(-c3ccccc3)c3c(c2C1)CO[C@@H](C)C3	.	.	.	.	-5%[9.22 µM]	.
Cc1occc1C(=O)Nc1cnn(CCCC(=O)O)c1	2%	24%	-3%	-1%	.	2%
COc1ccc(C(=O)OCC(=O)c2cc(OC)ccc2OC)c(OC)c1	?	-16%	0%	2%	-7%	1%
Oc1ccccc1N=Cc1sc2ccccc2c1Cl	2.1µM*	-16%	-5%	-5%	-1%	-2%
CCOc1ccccc1NC(=O)C1CCN(S(=O)(=O)c2ccc3[nH]c4c(c3c2)CCCCC4)CC1	-2%	.	.	.	.	.
COc1ccc(NC(=O)CCC(=O)N(Cc2ccc(OC)c(OC)c2)c2nccs2)c(OC)c1	-11%	15%	-2%	-1%	3%	1%
COc1ccc(CC2(CO)CCN(S(=O)(=O)c3cccc4cccnc34)CC2)cc1	-1%	-2%	-3%	5%	.	-4%
Cn1c(CNc2ccc(Cl)cc2)nc2ccccc21	6.7µM*	?	?	4.5µM*	7.1µM*	4.6µM*
COc1ccc(-n2cc(C#N)c(=O)n(Cc3ccc(F)cc3)c2=O)cc1	-2%	?	0%	-11%	24%	1%
O=C(COc1ccccc1)Nc1ncccn1	-21%	?	8%	-5%	-9%	?
Cc1ccc(-n2cc(C(=O)c3ccccc3O)cn2)cc1	0.3µM*	?	?	0.56µM*	-42%	?
COc1ccc(C2CC(c3ccc(C)o3)=NN2C(C)=O)cc1 (stereo not given)	?	?	?	?	13µM*	?
CCC(C)c1ccccc1NC(=O)c1cc2cccc([N+](=O)[O-])c2[nH]1 (stereo not given)	?	21µM*	0%	18%	.	-10%
S=c1nc2ccccc2c2nc(-c3ccccc3)[nH]n12	27µM*	?	17%	?	-10%	9%
N/C(Cc1ccc([N+](=O)[O-])cc1)=N\OC(=O)c1ccccc1Br	-15%	-10%	-1%	1%	-1%	2%
CCOC(=O)COc1ccccc1/C=C\[N+](=O)[O-]	?	?	-46%	-37%	-65%	?
COc1ccc(C(=O)Nc2cccc(C(=O)N3CCN(C)CC3)c2)cc1	-10%[2.3 µM]	25%	?	?	?	7%
